Results as given in PubChem BioAssay AID2566 (National Center for Advancing Translational Sciences (NCATS), 2010).
Inconclusive results are not listed. Calls of active or inactive are those of the source.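 Rule for the calls: active = compound that pushes labeled neuropeptide S off its receptor in a binding test; inconclusive = all other tested compounds; inactive = none, nothing was called inactive.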

Biological target: Neuropeptide S receptor (Homo sapiens) (UniProt Q6W5P4)
Assay: Confirmation Concentration-Response Assay for Antagonists of the Neuropeptide S Receptor: Radioligand Displacement, SAR for Probe
Details: CHO-hNPSR, [125I]Y10-NPS displacement, 1.5 h
Text: NIH Chemical Genomics Center [NCGC] NIH Molecular Libraries Probe Production centers Network [MLPCN] MLPCN Grant: X01-DA026210-01 Assay Submitter (PI): Heilig, Markus Alexander NCGC Assay Overview: Neuropeptide S receptor (NPSR), previously known as GPR154, is a recently de-orphanized G protein coupled receptor. Its endogenous ligand is the 20 amino acids peptide Neuropeptide S (NPS). […] NPS and its receptor are found in various tissues. Specifically they are highly expressed in brain areas that have been implicated in modulation of arousal, stress and anxiety. Central administration of NPS in mice produces an unusual profile of activity by inducing wakefulness and arousal, while at the same time suppressing anxiety. Therefore, NPSR may represent a novel drug target for the treatment of sleep and anxiety disorders. As one method of confirming the specific activity of compounds active in the primary screen (AID 1461), we developed an assay to measure the displacement of radio-labeled native ligand, NPS, from its receptor in vitro.
The assay was carried out as described (Xu et al. (2004) Neuron, 43: 487-497) with minor modification. Y10-NPS labeled with 125I was bought from NEN Perkin Elmer (Boston, MA). […] Nonspecific binding was determined in the presence of 1 uM unlabeled human NPS. […] Bound radioactivity was counted in a liquid scintillation counter.

Chain of Neuropeptide S receptor (Homo sapiens) (Q6W5P4 whole entry, looked up): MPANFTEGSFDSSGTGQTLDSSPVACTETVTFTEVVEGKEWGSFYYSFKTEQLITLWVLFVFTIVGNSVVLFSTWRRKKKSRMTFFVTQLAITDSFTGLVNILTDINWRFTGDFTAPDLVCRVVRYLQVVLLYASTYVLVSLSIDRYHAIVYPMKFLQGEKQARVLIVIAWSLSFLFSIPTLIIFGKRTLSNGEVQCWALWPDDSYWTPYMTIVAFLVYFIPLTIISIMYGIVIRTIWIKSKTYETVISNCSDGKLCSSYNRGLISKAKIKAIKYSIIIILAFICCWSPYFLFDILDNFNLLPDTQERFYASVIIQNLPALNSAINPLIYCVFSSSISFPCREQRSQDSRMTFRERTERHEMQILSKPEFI

Compound | Potency
Cc1c(P(=S)(c2ccccc2)c2ccccc2)[n+]2ccccc2n1C | 84.3 nM (active)
Cc1c(P(=S)(c2ccccc2)c2ccccc2)[n+]2ccccc2n1C/C=C/c1ccccc1 | 1 nM (active)
